Screening results deposited in PubChem by Center for Chemical Genomics, University of Michigan.
This is one part of a sample in which hits are shown more often than they occur.
Dicer inh – blocks human Dicer maturation of pre-miR-21; 47,000 compounds, 6% hits; z-score at 25 µM; cat-ELCCA pre-miR-21 Dicer processing, chemiluminescence; active compounds read high; in the data active means z-score above about 3, passing the limit was not always enough;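 further: plate controls were vehicle for no effect and no enzyme for full effect; higher signal means more uncleaved substrate so more Dicer inhibition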
Numbers without * were called inactive.

SMILES | Dicer inh
CC(C)NC(=O)NNC(=O)C(C)n1nnc(N2CCOCC2)n1 (centres undefined) | -0.54
CSc1nc(-c2ccccc2)cc(=O)[nH]1 | 1.6
COc1ccc(Nc2c(Cl)cc(OC)cc2Cl)cc1 | 3.4
Cn1cnnc1SCC(=O)Nc1ccc(F)cc1F | 4.7*
COc1ccc(/C(O)=C2/C(=O)C(=O)N(CCCC(=O)O)C2c2cccnc2)cc1 (centres undefined) | 15
C[C@]12CCC(=O)C=C1CC[C@@H]1[C@@H]2CC[C@@]2(C)[C@H]1CC[C@]2(O)C(=O)CO | 3.3*
CCOC(=O)C1=C(C)N=C2SCCC(=O)N2C1c1ccc(F)cc1 (centres undefined) | -1.8
O=C1CC(c2ccccc2)Oc2cc(Cl)ccc21 (centres undefined) | -1.6
CCOc1ccccc1C(c1c(C)[nH][nH]c1=O)c1c(C)[nH][nH]c1=O | -6.8
O=C(CN1C(=O)/C(=C\c2ccc(OCc3ccccc3)cc2)N=C1c1ccccc1)c1cccs1 | -1.9
Cc1onc(-c2ccccc2)c1C(=O)NNC(=O)c1ccc(-n2c(C)ccc2C)cc1 | 3.1*
O=C(N=S1CCN(c2ncc(C(F)(F)F)cc2Cl)CC1)c1ccccc1 | -0.31
CC1C(c2ccccc2)OCCN1C(=O)CCC(=O)N1CCOC(c2ccccc2)C1C (centres undefined) | 5.6*
Clc1cccc(CSC2=NCCN2)c1 | -0.28
O=[N+]([O-])c1ccc2nc(SCc3c(Cl)cccc3Cl)sc2c1 | 0.05
c1ccc(-n2cnc3cc(NCc4ccccn4)ccc32)cc1 | 2.6
Cc1cc(Cl)cc(Br)c1OCC(O)CNCCNc1nccc(C(F)(F)F)n1 (centres undefined) | -0.05
CCOC(=O)CN1C(=O)CC(c2cc(OC)c(OC)c(OC)c2)CC1=O | 2.1
Nc1ccc(-c2nc3ccccc3n2CCOc2ccccc2)cc1 | 4.3*
C=CCNc1nc(-c2ccc(O)c(OC)c2)cs1 | -0.25
O=C(CCCN1C(=O)c2cccc3cccc(c23)C1=O)N1CCOCC1 | 0.41
CCC(=O)Nc1nonc1-c1nc2ccccc2[nH]1 | -7.2
COc1ccc(O)c(C2=NN3C(C2)c2ccccc2OC3c2ccc(OC)c(OC)c2)c1 (centres undefined) | 6*
CCC(=O)Nc1nc(NC(=O)CC)nc(-c2ccccc2C)n1 | 2.9
Cn1c(=O)cc(N2CCCCC2)c2c(=O)n(-c3ccccc3)c(=O)n(-c3ccccc3)c21 | 1
SMILES | Dicer inh
Cc1ccc(Oc2coc3cc(O)ccc3c2=O)cc1 | 0.2
CS(=O)(=NS(=O)(=O)c1cccs1)c1ccc(OC(=O)c2ccc(Cl)cc2)cc1 (centres undefined) | 0.72
COc1ccc(OC)c(C(=O)CC2(O)C(=O)N(Cc3ccccc3)c3ccccc32)c1 (centres undefined) | -0.54
Cc1ccc(-c2nc(NC(=O)c3ccccc3)sc2C)cc1Cl | 0.94
Cc1ccc2oc3c(c(=O)c2c1)C(c1ccccc1F)N(c1ccccn1)C3=O (centres undefined) | 3.3*
CCc1ccc2oc(-c3ccco3)c(O)c(=O)c2c1 | 0.1
COc1cc(C(F)(F)F)nc2ccc(C#CCO)cc12 | -1.6
Cc1nn(C(=O)c2cccc(Cl)c2)c(C)c1Br | 0.87
Cc1cc(C)nc(NCc2ccco2)n1 | -0.31
CCOc1cccc(=O)c2c(C)n(-c3ccc(OC)cc3)c(C)c12 | -0.08
CCCCCNc1ncnc2c1sc1nc3c(cc12)COC(C)(C)C3 | 1.8
Cc1ccc(-c2cc3nc(C)c(-c4ccccc4)c(N)n3n2)cc1 | 0.66
Cc1cc(S(=O)(=O)NC2CCCCNC2=O)c(C(F)(F)F)o1 (centres undefined) | -0.06
CCCSc1ccc2c3c(cccc13)C(=O)N(c1ccccc1)C2=O | -1.1
CCOC(=O)c1c(NC(=O)Cn2nc(C(F)(F)F)c3c2CCC3)sc2c1CCCC2 | 0.11
Cc1cc(C)n2ncc(/C(N)=N/OC(=O)NC(C)C)c2n1 | 0.1
COC(=O)/C=C1\SC(=Nc2ccc(C)c(Cl)c2)N(c2ccc(C)c(Cl)c2)C1=O | -1.6
CNC(=S)N(C)NC(=S)NCc1cccs1 | 0.23
O=C(COc1cccc2cccnc12)N1CCN(C(=O)COc2cccc3cccnc23)CC1 | 0.42
CCc1ccn2cc(-c3ccc(C)cc3)nc2c1 | 1.6
Cc1nnsc1-c1nc2cccc(C)c2c(=O)o1 | 3.4*
O=C(NC(=S)NNc1ncc(C(F)(F)F)cc1Cl)c1ccccc1 | -2.2
CCOc1ccc(S(=O)(=O)N2CN3CCN(C3)C2)cc1 | 3.2*
CN1CCN(C(c2cccs2)c2ccc3cccnc3c2O)CC1 (centres undefined) | 0.94
COc1cc(N=Cc2cc(Cl)cc(Cl)c2OS(=O)(=O)c2ccc(C)cc2)c(OC)cc1Cl | 0.34
SMILES | Dicer inh
COc1cscc1C(=O)NC1(O)C(=O)c2ccccc2C1=O | -6.4
CSc1nc2cc(C(C)(C)C)nn2c(N)c1S(=O)(=O)c1ccc(Cl)cc1 | 0.79
CSc1nc(C=Nc2cccc(Cl)c2)c(O)n1Cc1cccc(Cl)c1 | 1.6
O=C(CSc1nc2cccnc2s1)c1cccc([N+](=O)[O-])c1 | -0.8
Cc1ccc(-c2oc3ccccc3c(=O)c2O)cc1 | 3.2*
CCn1c(SCC(=O)O)nc2ccccc21 | 3.1*
CCOC(=O)c1sc(N2C(=O)c3oc4ccccc4c(=O)c3C2c2ccccc2)nc1C (centres undefined) | 0.31
CN1C(=O)C(O)(CC(=O)c2ccc(Cl)cc2)c2ccccc21 (centres undefined) | 3.9*
O=C(O)CCC(NC(=O)OCc1ccccc1)C(=O)O (centres undefined) | 0.24
CCC(C)Cn1c(Sc2ncc([N+](=O)[O-])s2)n[nH]c1=O (centres undefined) | -0.76
O=C(CSC(=S)N1CCOCC1)c1ccc(Cl)cc1 | -1.3
Nc1nonc1-c1nc2ccccc2n1Cc1ccc(Cl)cc1 | 1.1
CNc1ncnc(SC(C)C)c1[N+](=O)[O-] | -1.4
Cc1ccc(C(=O)/C=C/Sc2ccccn2)cc1 | 0.72
CCc1ccc(C2C(C(=O)OCCOC)=C(C)Nc3nc4ccccc4n32)cc1 (centres undefined) | 2.8
COc1cccc(Nc2nc(C)c([N+](=O)[O-])c(Nc3cccc(OC)c3)n2)c1 | 0.32
CCOC(=O)N1CCC(N2CCN(S(C)(=O)=O)CC2)CC1 | 5*
O=C(CSc1nnc2c(n1)[nH]c1ccccc12)Nc1ccc(Cl)cc1 | 2.5
COC(=O)C1=C(C)Nc2nnnn2C1c1ccc(F)cc1 (centres undefined) | -0.37
CCOC(=O)N1CCN(S(C)(=O)=O)CC1 | 3.5*
CC(C)(C)NS(=O)(=O)c1ccc2c(c1)oc(=O)c1cc(S(=O)(=O)NC(C)(C)C)ccc12 | -0.8
CCCCNC(=O)Oc1ccc2sc(=O)oc2c1 | -1
COc1ccc(O)c(C(=O)C2c3ccccc3C(=O)N2c2ccc(C)cc2)c1 (centres undefined) | 8*
Cc1ccc(O)c(C2=NN3C(C2)c2ccccc2OC3C(C)C)c1 (centres undefined) | 0.45
N[C@@H](Cc1cc(I)c(Oc2ccc(O)c(I)c2)c(I)c1)C(=O)O | 3.2*
SMILES | Dicer inh
COc1ccc(-c2nnc3c4ccccc4c(C)nn23)cc1S(=O)(=O)NC1CCCCC1 | 2.5
Cc1cc2n(n1)C(c1ccc(N(C)C)cc1)Nc1ccccc1-2 (centres undefined) | 1.3
Cc1ccc(-c2nc(C)cc(OS(=O)(=O)c3ccc(C)cc3)n2)cc1 | -0.54
C=CCN1C(=O)C2(/C(=C(/O)c3ccccc3)C(=O)C(=O)N2CCOC)c2ccccc21 (centres undefined) | 1.7
CC(C)(C)c1cc(C(C)(C)C)n(-c2ccc(N)cc2)n1 | 0.04
c1ccc2c(C3Nc4cccc5cccc(c45)N3)cccc2c1 | 4.4*
CN(C)c1ccc(C(O)C(=O)c2ccccc2)cc1 (centres undefined) | -0.12
Cc1ccc2oc(=O)n(CC(=O)O)c2c1 | 1.3
